Screening data as filed in PubChem.
DT40 TDP1 CPT: growth inhibition of DT40 Tdp1-/-;hTDP1 cells with camptothecin (screen for TDP1 inhibitors) | chicken DT40 Tdp1-/-;hTDP1 cells + 20 nM CPT, ATP luminescence, 48 h | Potency, µM (titrated, usually from 46.2 µM), for inactives: top-dose activity change, negative = growth inhibition, actives largely listed as inhibitors | 420,000 tested, 12% active | AID 686979; note: potency is the fitted concentration of half-maximal effect; nearly all actives have a fitted effect of over 55% in size
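Chicken DT40 Tdp1-/- cells complemented with human TDP1, 400 cells/well, exposed to compounds plus 20 nM camptothecin for at least 48 h at 37 C; viability read as ATP content by CellTiter-Glo luminescence.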
HT1080-NT tox: kills 2HG-producing HT-1080-NT fibrosarcoma cells; HT-1080-NT fibrosarcoma viability, CellTiter-Glo ATP luminescence, 48 h; Potency, µM (doses to about 46.1 µM), without a hit: at the top dose activity, negative = less viability, most hits filed as cytotoxic; 360,000 tested, 1.6% active;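 note: NT is the 2HG producing partner of a matched IDH1 knockdown line; potency is the fitted concentration of half-maximal effect; 0% = DMSO-treated cells and -100% = media-only wells without cells; nearly all actives have a fitted effect of over 55% in size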
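Luminescent CellTiter-Glo readout after 48 hours of compound exposure at 37 degrees C defined viability of HT-1080-NT cells. Activity was normalized to DMSO wells and cell-free media wells; concentration-response curves were fitted and assigned curve classes.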
HT1080 IDH1KD tx: kills HT-1080 cells with IDH1 knockdown | HT-1080 IDH1 knockdown viability, ATP luminescence, 48 h | Potency, µM (series often up to 46.1 µM), for the others: at the highest dose activity, negative = toxicity, most hits filed as cytotoxic | 360,000 tested, 2% active;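 note: potency is the fitted concentration of half-maximal effect; 0% = DMSO wells and -100% = cell-free medium wells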
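Cytotoxicity counter-line: IDH1KD HT-1080, 48 h, CellTiter-Glo. Curves classed by r2, magnitude and activity.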
IL1B secr inh: blocks inflammasome-driven IL-1 beta release. THP-1 LPS/ATP IL-1B secretion, AlphaLISA, 16 h; active compounds read low. activity change, % at 57.5 µM. 360,000 tested, 4.7% active; in the data active = activity change below about -50%; inconclusive = mostly about -30% to -49%
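Secreted IL-1B measured by AlphaLISA bead assay after 16 h compound exposure of THP-1 cells; compounds (final up to 57.5 uM) added 1 h before LPS (250 ng/mL) and ATP (1.25 mM) stimulation; lower signal means less secretion.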
DT40 TDP1 no CPT: qHTS for Inhibitors of human tyrosyl-DNA phosphodiesterase 1 (TDP1): qHTS in cells in absence of CPT; DT40 Tdp1-/- hTDP1 cells, no CPT, ATP luminescence, 48 h; Potency, µM (titrated, usually from 46.2 µM), for the others: at the top dose activity change, negative = growth inhibition, hits mostly inhibitors; 420,000 tested, 15% active; AID 686978, 2013; note: potency is the fitted concentration of half-maximal effect; nearly all actives have a fitted effect of over 55% in size
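Stably hTDP1-transfected Tdp1-null chicken DT40 cells were treated with library compounds minus camptothecin and grown for at least 48 hr at 37 °C, after which cellular ATP was quantified by luminescence.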
An asterisk follows results filed as active; i = inactive; ? = inconclusive; . = no result given; ! = a repeat was not active; [ ] = remark or other dose. A selection: hits, their analogues and other compounds. The true share with any hit is near 19%. Unless noted, calls come from the whole dose curve; as a rule, active = well fitted curve in the direction sought with a large enough effect; inconclusive = small, poorly fitted or top-dose-only effect, or another doubt; inactive = no such curve, though single readings can be large; an effect the other way counts as inactive or inconclusive. Unless noted, % is set by controls: 0 for no effect and ±100 for the full control effect.

SMILES	DT40 TDP1 CPT	HT1080-NT tox	HT1080 IDH1KD tx	IL1B secr inh	DT40 TDP1 no CPT
O=C(COc1cccc([N+](=O)[O-])c1)NN1C(=O)c2ccccc2C1=O	7%	12%	21%	-5	8%
CC(C)[C@H](N)C(=O)N[C@H]1CCC2C3CC=C4C[C@@H](O)CC[C@]4(C)C3CC[C@@]21C (stereo partly drawn)	?	18µM*	?	-106*	?
O=c1cnc2cnc(N3CCNCC3)nc2n1CCc1ccccc1	10%	.	.	.	-24%
CCN(CC(=O)Nc1ccccc1C(F)(F)F)C(=O)c1cc2c(s1)CCCCC2	?	-16%	-17%	-53*	23µM*
Cc1cc2c3c(c1C)C1(C(=O)N3C(C)(C)CC2C)C(C#N)=C(N)Oc2n[nH]c(C)c21 (stereo not drawn)	?	?	?	-19	23µM*
N=c1sccn1CC(=O)Nc1ccc(SC(F)F)cc1	-2%	-2%	-4%	-15	-14%
Cc1ccc(-c2nc(SCC(=O)NCC3CCCO3)c(-c3ccc(Cl)cc3)[nH]2)cc1 (stereo not drawn)	?	3%	15%	?	21µM*
NC(=O)c1ccccc1NC(=O)CN1CCN(Cc2ccc(Cl)cc2Cl)CC1	?	0%	-3%	i	23µM*
C[C@H](CO)N1C[C@H](C)[C@@H](CN(C)S(=O)(=O)c2ccc(F)cc2)Oc2ccc(NC(=O)CCN3CCOCC3)cc2C1=O	6%	-1%	7%	4	0%
CC(=O)c1c(C)[nH]c(C(=O)CSc2nnc(C3CCCCC3)n2N)c1C	18µM*	2%	-1%	15	13µM*
O=c1c2ccccc2oc2cc(-c3ccc(CN4CCOCC4)cc3)ccc12	13µM*	-15%	-20%	0	16µM*
Fc1cccc(/C=N/Nc2nccnc2Cl)c1	12µM*	12µM*	15µM*	0	15µM*
COC(=O)c1cccc(C23CC4(C2)[C@H](CN(C)[C@@H]4c2ccccc2)C3c2ccccc2)c1 (stereo partly drawn)	21µM*	-18%	-8%	0	23µM*
COc1ccc(-c2nc3ccccc3s2)cc1NC(=O)COc1cccc(C)c1	?	.	.	.	16µM*
CCC(C)n1c(SCc2ccc(F)cc2Cl)nc2ccsc2c1=O (stereo not drawn)	18µM*	.	.	.	21µM*
COc1ccc(-c2sc3ccc(-c4ccc5c(c4)OCO5)cc3c2-c2ccc(OC)nc2)cc1	?	-1%	-13%	-2	?
CCC(=O)N(Cc1cc(=O)[nH]c2ccccc12)c1ccc(C)cc1C	-10%	-3%	-3%	23	9%
C=CC[C@H](CC(=O)N(CCO)Cc1ccccc1)C(=O)N[C@H](COC(=O)[C@@H](CC=C)Cc1ccc(F)cc1)C(C)(C)C	?	-30%	?	-61*	?
O=C(N/N=C/C=C/c1ccccc1[N+](=O)[O-])c1ccncc1	?	-3%	-13%	20	?
CC(C)CN(C(=O)COC(=O)c1c(Cl)ccc(Cl)c1Cl)C1CCS(=O)(=O)C1 (stereo not drawn)	-8%	-2%	-4%	-5	?
CCOc1ccccc1OCCCC(=O)N1CCN(S(=O)(=O)c2ccc(Cl)cc2)CC1	?	-1%	-2%	-12	18µM*
O=C(O)c1ccc(NC(=S)Nc2ccccc2)cc1	?	2%	-3%	-2	2%
O=[N+]([O-])c1cc(-c2nc3nc4ccccc4nc3n2CCc2ccccc2)cc([N+](=O)[O-])c1	19%	0%	18%	-11	?
COc1cc(C2C(=O)N(C3CCCCCC3)CC(=O)N2Cc2ccccc2)ccc1OC(C)C (stereo not drawn)	?	.	.	.	23µM*
N#Cc1cccc(-c2ccc3ncnc(NC4CCNCC4)c3c2)c1	-22%	.	.	.	-25%
SMILES	DT40 TDP1 CPT	HT1080-NT tox	HT1080 IDH1KD tx	IL1B secr inh	DT40 TDP1 no CPT
COc1ccc(S(=O)(=O)N(CCC(N)=O)Cc2ccco2)cc1OC	7%	-1%	16%	2	-12%
Cc1ccc(NC(=O)Cn2nc(Cc3ccncc3)c3ccccc3c2=O)c(Cl)c1	-4%	.	.	.	5%
COc1ccc(OC)c(NC(=O)COC(=O)CCNc2ccccc2OC)c1	3%	10%	5%	1	-3%
c1ccc(CN2CCC(Nc3nc(-c4ccccc4)nc4ccccc34)CC2)cc1	11%	.	.	-52*	?
Cc1ccc(S(=O)(=O)N2CCCC(c3nc(-c4ccc(C)o4)no3)C2)cc1 (stereo not drawn)	-17%	-19%	-2%	-73*	-12%
COc1ccc(CCNC(=O)CCn2c(=O)c3ccccc3n(Cc3ccccc3F)c2=O)cc1OC	15µM*	.	.	.	12µM*
CCOc1ccc(N(CC(=O)Nc2cccc(N(C)S(C)(=O)=O)c2)S(=O)(=O)c2ccccc2)cc1	21µM*	-16%	-15%	-14	?
O=C1CC(c2ccco2)Cc2nc(Nc3ccc(F)cc3)ncc21 (stereo not drawn)	?	-9%	-1%	?	23µM*
O=C(Cc1ccc(OCc2ccccc2)cc1)NCc1ccc2c(c1)OCO2	?	24%	3%	43	7.3µM*
Cc1noc(C)c1C(=O)Nc1ccc2ccccc2c1	-8%	10%	0%	-10	7%
O=C(NCC1CCCO1)c1ccc(COc2ccc(Br)cc2)cc1 (stereo not drawn)	29µM*	?	-28%	?	23µM*
CCC(C)NC(=O)Cn1c(=O)n(-c2cc(OC)cc(OC)c2)c(=O)c2ccccc21 (stereo not drawn)	0%	.	.	.	-11%
Cn1cc([C@]2(O)C(=O)Nc3c(F)cccc32)c2ccccc21	-9%	-7%	-6%	-1	-6%
COc1cc(CNc2ccc3[nH]c(=O)[nH]c3c2)ccc1OCc1ccccc1F	21µM*	-20%	-13%	?	16µM*
Cc1ccc(NC(=O)c2cc3ccccc3cc2O)cc1	16µM*	?	-22%	-9	?
CN1CCN2c3ccccc3CC(C#N)(C#N)C2C1 (stereo not drawn)	-6%	17%	7%	8	5%
Cc1ccsc1C(=O)OCC(=O)NC1CCS(=O)(=O)C1 (stereo not drawn)	1%	11%	11%	-1	3%
O=C(Nc1ccc(OC(F)(F)F)cc1)N1CCN(c2ccnc3cc(Cl)ccc23)CC1	4.6µM*	?	?	?	5.2µM*
CNC(=S)N/N=C(\C)c1ccc(-n2ccnc2)cc1	-3%	12%	1%	-11	4%
CCOC(=O)c1cnc2c(CC)cccc2c1NCCN1CCOCC1	?	-5%	-3%	?	23µM*
CC(C)CCn1c(=O)c2ccccc2n2c(CCl)nnc12	?	18µM*	?	.	23µM*
Nc1c(-c2nc(-c3ccccc3)cs2)c2ccccn2c1C(=O)c1ccc2c(c1)OCO2	18µM*	.	.	.	6.5µM*
CCCCCC(=O)O[C@H](CC(=O)O)C[N+](C)(C)C	8%	.	.	.	-11%
CC(C)NCC(O)Cn1c2c(c3ccccc31)CCc1c-2cnn1-c1ccccc1 (stereo not drawn)	3.7µM*	?	-12%[9.24 µM]	-16	5.8µM*
O=C(Nc1nc(-c2ccccc2)c(-c2ccccc2)o1)c1ccc(F)cc1	9.2µM*	-27%	?	10	8.2µM*
O=C(COc1ccccc1)N(Cc1cccnc1)c1nc2c(F)cccc2s1	-8%	.	.	.	-17%
